# Laboratory results reported in PubChem BioAssay (NCATS).
# Inconclusive results are not listed. Where a call stands in place of a potency, no number is given. Calls of active or inactive are those of the source. Calls come from the whole dose curve; as a rule, active = well fitted inhibition curve with a large enough effect; inconclusive = small, poorly fitted or top-dose-only effect; inactive = no such curve, though single readings can be large or run the other way.
# Tested on: Zika virus NS2B-NS3 protease (unlinked complex)
# Assay: Primary screen GU Rhodamine qHTS for Zika virus inhibitors: Unlinked NS2B-NS3 protease assay (AID 1347159); note: nearly all actives have a fitted effect of over 60% in size
# Settings: Recombinant ZIKV NS2B-NS3 protease, Rhodamine110 substrate fluorescence; series mostly up to 107 µM
# Procedure, shortened: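 Percent inhibition derives from the 15-min fluorescence change (ex 480, em 540 nm), normalized to no-enzyme and no-inhibitor wells. Reactions contained 25 nM NS2B-NS3 complex and 1.5 microM substrate in 10 mM Tris-HCl pH 8.0.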
row,Structure (SMILES),Potency
1,COc1cc(C)[nH]c(=O)c1CNC(=O)c1c(C)n([C@H](C)C2CCOCC2)c2ccccc12,inactive
2,COC1CC(OC2CCC3(C)C(CCC4C3CCC3(C)C(C5=CC(=O)OC5)C(OC(C)=O)CC43O)C2)OC(C)C1OC1OC(CO)C(O)C(O)C1O (configuration not stated),inactive
3,CCC(C)(OC(C)=O)C(=O)O[C@H]1[C@H](OC(C)=O)C[C@@H]2[C@@](C)([C@@H]3C[C@H]4C=CO[C@H]4O3)[C@H](C)C[C@H](OC(C)=O)[C@@]2(COC(C)=O)[C@@]12CO2 (some centres not stated),inactive
4,COc1cc(CCNCc2ccccc2O)c(OC)cc1C#N,inactive
5,COC1CC(O[C@H]2CC[C@@]3(C)C(=CCC4C3C(O)[C@@H](O)[C@]3(C)[C@@H](C(C)=O)CC[C@]43O)C2)OC(C)C1OC1CC(OC)C(OC2OC(C)C(O)C(O)C2O)C(C)O1 (some centres not stated),inactive
6,C[C@@H]1C(=O)O[C@H]2[C@H](O)[C@@]34[C@@H]5OC(=O)[C@@]3(O[C@@H]3OC(=O)[C@@H](O)[C@@]34[C@H](C(C)(C)C)[C@H]5O)[C@@]12O,inactive
7,CC1C/C=C/C(O)C(O)CC/C=C/c2cc(O)cc(O)c2C(=O)O1 (configuration not stated),inactive
8,CCOc1ccccc1-n1c(C(C)N2CCN(C(=O)COc3ccc(Cl)cc3)CC2)nc2ccccc2c1=O (configuration not stated),inactive
9,CC[C@H]1CN2CC[C@H]1C[C@@H]2[C@@H](O)c1ccnc2ccc(OC)cc12,inactive
10,CN(C(=O)Cc1ccccc1)C(CN1CCCC1)c1ccccc1 (configuration not stated),inactive
11,OC1(c2ccc(Cl)cc2)c2ccccc2C2=NCCN21 (configuration not stated),inactive
12,Cc1cc(C(=O)CN2CCCC2)c(C)n1-c1ccc(F)cc1,inactive
